“And” between values parts separate entries of the source, which are not always exact repeats. Equal values may be shown once. About 2,000 (36%) of roughly 5,500 compounds were called active. Not shown: some 18% with an inconclusive outcome. Cut-off read from the data, not from the text of the source: active = normalized growth mostly below about 0.91 (no sharp cut-off); inconclusive = no clear call, values can overlap the other calls; inactive = mostly above about 0.92. This is one part of the list.
Test: chemical genetic growth profiling, strain panel (AID 1159580);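 note: tested at 20 µM; growth read once vehicle control cultures reached saturation at 30 °C; 1 = growth at the plate median or of vehicle wells; lower values mean less growth of the strain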
Details: growth OD

Measured: normalized growth

CC1=C(CC(=O)O)c2cc(F)ccc2/C1=C\c1ccc(S(C)=O)cc1 (stereo unspecified)
inactive: S. cerevisiae deletion strains, locus YJR075W, strain HOC1, hits give low values 1 | S. cerevisiae deletion strains, locus YKL009W, strain mrt4, hits give low values 0.993 | S. cerevisiae deletion strains, locus YKL068W, hits give low values 1.01 | S. cerevisiae deletion strains, locus YKL085W, strain MDH1 (second series), hits give low values 1.02 | S. cerevisiae deletion strains, locus YKL085W, strain MDH1, hits give low values 1.02 | S. cerevisiae deletion strains, locus YKL160W, strain elf1, hits give low values 1 | S. cerevisiae deletion strains, locus YKL190W, strain CNB1, hits give low values 1.01 | S. cerevisiae deletion strains, locus YKR001C, strain vps1, hits give low values 0.997 | S. cerevisiae deletion strains, locus YKR026C, strain gcn3, hits give low values 1.01 | S. cerevisiae deletion strains, locus YKR091W, strain srl3, hits give low values 1.02 | S. cerevisiae deletion strains, locus YLL001W, strain dnm1, hits give low values 0.998 | S. cerevisiae deletion strains, locus YLL026W, hits give low values 1.03 | S. cerevisiae deletion strains, locus YLL041C, strain sdh2, hits give low values 1.02 | S. cerevisiae deletion strains, locus YLR027C, strain aat2, hits give low values 1.02 | S. cerevisiae deletion strains, locus YLR039C, strain RIC1, hits give low values 1.01 | S. cerevisiae deletion strains, locus YLR058C, strain SHM2, hits give low values 1 | S. cerevisiae deletion strains, locus YLR102C, strain apc9, hits give low values 1.02 | S. cerevisiae deletion strains, locus YLR113W, strain HOG1, hits give low values 1 | S. cerevisiae deletion strains, locus YLR221C, strain rsa3, hits give low values 0.999 | S. cerevisiae deletion strains, locus YLR258W, strain gsy2, hits give low values 1.01 | S. cerevisiae deletion strains, locus YLR262C, strain YPT6 (second series), hits give low values 1.02 | S. cerevisiae deletion strains, locus YLR262C, strain YPT6, hits give low values 0.995 | S. cerevisiae deletion strains, locus YLR268W, strain sec22, hits give low values 1.06 | S. cerevisiae deletion strains, locus YLR320W, strain mms22, hits give low values 1 | S. cerevisiae deletion strains, locus YLR330W, strain CHS5, hits give low values 1.01 | S. cerevisiae deletion strains, locus YLR342W, strain FKS1 (second series), hits give low values 1.02 | S. cerevisiae deletion strains, locus YLR342W, strain FKS1, hits give low values 0.99 | S. cerevisiae deletion strains, locus YLR357W, strain rsc2, hits give low values 1.05 | S. cerevisiae deletion strains, locus YLR370C, strain arc18, hits give low values 1.03 | S. cerevisiae deletion strains, locus YLR371W, strain rom2, hits give low values 1.03 | S. cerevisiae deletion strains, locus YLR384C, strain iki3, hits give low values 1.02 | S. cerevisiae deletion strains, locus YLR418C, strain cdc73, hits give low values 1.02 | S. cerevisiae deletion strains, locus YML016C, strain PPZ1, hits give low values 1 | S. cerevisiae deletion strains, locus YML032C, strain rad52, hits give low values 1.03 | S. cerevisiae deletion strains, locus YML120C, strain ndi1, hits give low values 1.03 | S. cerevisiae deletion strains, locus YML124C, strain tub3, hits give low values 1.01 | S. cerevisiae deletion strains, locus YMR058W, strain fet3, hits give low values 1.03 | S. cerevisiae deletion strains, locus YMR078C, strain ctf18, hits give low values 1.01 | S. cerevisiae deletion strains, locus YMR125W, strain sto1, hits give low values 1.02 | S. cerevisiae deletion strains, locus YMR129W, hits give low values 1.02 | S. cerevisiae deletion strains, locus YMR205C, strain PFK2, hits give low values 1.03 | S. cerevisiae deletion strains, locus YMR223W, strain ubp8, hits give low values 0.995 | S. cerevisiae deletion strains, locus YMR231W, strain pep5, hits give low values 1.02 | S. cerevisiae deletion strains, locus YMR263W, strain SAP30, hits give low values 1.01 | S. cerevisiae deletion strains, locus YMR307W, strain GAS1, hits give low values 1 and 1.02 | S. cerevisiae deletion strains, locus YNL067W, strain RPL9B, hits give low values 1.01 | S. cerevisiae deletion strains, locus YNL071W, strain lat1, hits give low values 1.02 | S. cerevisiae deletion strains, locus YNL128W, strain TEP1, hits give low values 1.03 | S. cerevisiae deletion strains, locus YNL153C, strain GIM3, hits give low values 1.01 and 1.06 | S. cerevisiae deletion strains, locus YNL175C, strain NOP13, hits give low values 1.02 | S. cerevisiae deletion strains, locus YNL183C, strain NPR1, hits give low values 0.946 | S. cerevisiae deletion strains, locus YNL197C, strain WHI3, hits give low values 1.02 | S. cerevisiae deletion strains, locus YNL209W, strain ssb2, hits give low values 1.02 | S. cerevisiae deletion strains, locus YNL224C, strain SQS1, hits give low values 1.02 | S. cerevisiae deletion strains, locus YNL233W, strain BNI4, hits give low values 1.01 | S. cerevisiae deletion strains, locus YNL248C, strain rpa49, hits give low values 1 | S. cerevisiae deletion strains, locus YNL250W, strain rad50, hits give low values 1.01 | S. cerevisiae deletion strains, locus YNL271C, strain bni1, hits give low values 1.01 | S. cerevisiae deletion strains, locus YNL298W, strain CLA4, hits give low values 0.991 | S. cerevisiae deletion strains, locus YNL307C, strain MCK1, hits give low values 1.03 | S. cerevisiae deletion strains, locus YNL322C, strain KRE1 (second series), hits give low values 1.02 | S. cerevisiae deletion strains, locus YNL322C, strain KRE1, hits give low values 1.01 | S. cerevisiae deletion strains, locus YNR049C, strain mso1, hits give low values 1.03 | S. cerevisiae deletion strains, locus YNR052C, strain pop2, hits give low values 1.02 | S. cerevisiae deletion strains, locus YOL006C, strain TOP1, hits give low values 0.99 | S. cerevisiae deletion strains, locus YOL012C, strain htz1 1.13 | S. cerevisiae deletion strains, locus YOL147C, strain pex11, hits give low values 1.02 | S. cerevisiae deletion strains, locus YOR001W, strain rrp6, hits give low values 1.04 | S. cerevisiae deletion strains, locus YOR061W, strain CKA2, hits give low values 1 | S. cerevisiae deletion strains, locus YOR069W, strain VPS5, hits give low values 1.01 | S. cerevisiae deletion strains, locus YOR070C, strain gyp1, hits give low values 1.01 | S. cerevisiae deletion strains, locus YOR080W, strain dia2, hits give low values 1.04 | S. cerevisiae deletion strains, locus YOR083W, strain WHI5 (second series), hits give low values 1.03 | S. cerevisiae deletion strains, locus YOR083W, strain WHI5, hits give low values 0.986 | S. cerevisiae deletion strains, locus YOR106W, strain vam3, hits give low values 1.01 | S. cerevisiae deletion strains, locus YOR136W, strain idh2, hits give low values 1.01 | S. cerevisiae deletion strains, locus YOR144C, strain elg1, hits give low values 1.02 | S. cerevisiae deletion strains, locus YOR184W, strain ser1, hits give low values 1.01 | S. cerevisiae deletion strains, locus YOR231W, strain MKK1, hits give low values 0.975 | S. cerevisiae deletion strains, locus YOR265W, strain rbl2, hits give low values 1.02 | S. cerevisiae deletion strains, locus YOR270C, strain vph1, hits give low values 1.04 | S. cerevisiae deletion strains, locus YOR290C, strain snf2, hits give low values 1.02 | S. cerevisiae deletion strains, locus YOR316C, strain cot1, hits give low values 1.02 | S. cerevisiae deletion strains, locus YPL051W, strain arl3, hits give low values 0.996 | S. cerevisiae deletion strains, locus YPL055C, strain LGE1, hits give low values 0.98 | S. cerevisiae deletion strains, locus YPL078C, strain atp4, hits give low values 1.01 | S. cerevisiae deletion strains, locus YPL106C, strain sse1, hits give low values 1.03 | S. cerevisiae deletion strains, locus YPL240C, strain hsp82, hits give low values 1.02 | S. cerevisiae deletion strains, locus YPL241C, strain CIN2, hits give low values 1.01 | S. cerevisiae deletion strains, locus YPL256C, strain CLN2, hits give low values 0.994 | S. cerevisiae deletion strains, locus YPR119W, strain clb2, hits give low values 1.02 | S. cerevisiae deletion strains, locus YPR141C, strain kar3, hits give low values 1.02 | S. cerevisiae deletion strains, locus YPR163C, strain tif3, hits give low values 1.02 | S. cerevisiae deletion strains, locus YPR167C, strain met16, hits give low values 1.02 | S. cerevisiae deletion strains, strain wtn01, hits give low values 1.03 | S. cerevisiae strains, strain wild type, hits give low values 1.01

Source: PubChem BioAssay AID1159580 (chemical genetic matrix, 2015)
